# Measurements taken from PubChem BioAssay (EPA / NIEHS).
# Records with an inconclusive call do not appear. The source made the active and inactive calls. Rule for the calls: active = hit-call score of the fitted dose curve at least 0.9, where 1 is the maximum; inconclusive = response in the unintended direction; inactive = score below 0.9.
# Read-out: sulfotransferase (SULT2A), SULT2A1 (gene 6822)
# Experiment: CLD_SULT2A_24hr: CellzDirect (CLD) Gene Expression Assay for sulfotransferase (SULT2A) at 24 hours (AID 2283694);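 for AC50: potency for increased SULT2A1 mRNA level as induction over DMSO baseline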
# Protocol: CLD_24hr is a cell-based, multiplexed-readout assay that uses hepatocyte, a human liver primary cell, with measurements taken at 24 hours after chemical dosing in a 96-well plate.CLD_SULT2A_24hr is one of 16 assay component(s) measured or calculated from the CLD_24hr assay. It is designed to make measurements of mRNA induction, a form of inducible reporter, as detected with chemiluminescence signals by Quantitative Nuclease Protection Assay (qNPA) technology.Data from the assay component CLD_SULT2A_24hr was analyzed at the endpoint, CLD_SULT2A_24hr, in the positive analysis fitting direction relative to DMSO as the negative control and baseline of activity. Using a type of inducible reporter, gain-of-signal activity can be used to understand changes in the reporter gene as they relate to the gene SULT2A1. Furthermore, this assay endpoint can be referred to as a primary readout. To generalize the intended target to other relatable targets, this assay endpoint is annotated to the transferase intended target family, where subfamily is sulfotransferase.
# Human hepatocyte cultures were treated daily for two consecutive days with fresh dosing solutions containing appropriate concentrations of the 320 ToxCast chemicals (chemical identities were blinded to CellzDirect and other ToxCast collaborators), vehicle control (0.2% DMSO), and positive control inducers as summarized in Table 1. Due to the large number of treatment groups and chemicals examined, the ToxCast chemicals were divided into two groups (spanning two independent cultures of hepatocytes from separate donor preparations (Hu778: ToxCast plates 1 and 2; Hu776: ToxCast plates 3 and 4). Each preparation of human hepatocyte cultures was treated with respective vehicle control, medium only control, set of six positive controls/reference chemicals for the five hepatic receptor pathways, and a subset of eight of the ToxCast chemicals (indoxacarb, pyrithiobac-sodium, norflurazon, cyhalofop-butyl, methomyl, thiram, acetochlor, and propiconazole). These replicate data, coupled with internal replicates designed within the blinded ToxCast chemical library, provided additional data to evaluate interindividual differences between hepatocyte preparations and their potential impact on chemical profiles.Cell morphology and integrity were evaluated using phase-contrast microscopy as an indicator of hepatocyte cell health (Tyson & Green, 1987). Cultures for each treatment group (i.e., media, vehicle [0.2% DMSO], positive control inducers [multiple concentrations], and the ToxCast chemicals [multiple concentrations]) were observed and cell morphology was assessed relative to vehicle control cultures at each harvest time point (0, 6, 24, or 48 h). […] Images were evaluated at the conclusion of the study to assess changes in cell integrity and account for the effects of chemical exposure on uncharacteristic changes in concentration-dependent gene expression profiles. The results from these determinations of apparent cytotoxicity were annotated (yes/no) alongside the corresponding qNPA data for reference.At the conclusion of each treatment period, hepatocyte cultures (96-well) were washed with 1 volume of HBSS, lysed by addition of 25 ul ArrayPlate lysis buffer (HTG, Tucson, AZ), and 70 ul/well of Denaturation Oil, denatured by incubation at 95C for 10 min, and frozen at approximately -70C until analysis by nuclease protection assay (qNPA) (Roberts et al., 2007). For qNPA analysis, cell lysates were thawed at 50C for approximately 30 min, qNPA probes were added, and samples were incubated at 95C for 10 min to begin the detection process by denaturing the target RNA, dissociating the duplexes and secondary structure hybridization. At the conclusion of the hybridization period, S1 nuclease reagent was added to each sample to digest all nonprotected nucleotides at 50C for 60-90 min. […]
Compound,outcome,AC50
CC1(C)C(C(=O)OC(C#N)c2cccc(Oc3ccccc3)c2)C1(C)C (stereo not given),inactive,
COP(=O)(OC)O/C(C)=C/C(=O)N(C)C,inactive,
COc1cc(OC)nc(NC(=O)NS(=O)(=O)c2ncccc2OCC(F)(F)F)n1,inactive,
CC(C)Nc1nc(Cl)nc(NC(C)C)n1,inactive,
CC(C)Oc1cccc(NC(=O)c2ccccc2C(F)(F)F)c1,inactive,
CCOP(=S)(OCC)Oc1nc(Cl)n(C(C)C)n1,inactive,
CCNP(=S)(OC)O/C(C)=C/C(=O)OC(C)C (stereo not given),inactive,
CC1(C)CON(Cc2ccccc2Cl)C1=O,inactive,
C=C(C)CN(CC)c1c([N+](=O)[O-])cc(C(F)(F)F)cc1[N+](=O)[O-],inactive,
Cc1cnc(C2=NC(C)(C(C)C)C(=O)N2)c(C(=O)O)c1 (stereo not given),inactive,
Nc1c(Cl)c(Cl)nc(C(=O)O)c1Cl,inactive,
CCCCC(O)(Cn1cncn1)c1ccc(Cl)cc1Cl (stereo not given),inactive,
Clc1cccc(C(Cl)(Cl)Cl)n1,inactive,
CS(=O)(=O)c1cc(C(F)(F)F)ccc1C(=O)c1cnoc1C1CC1,inactive,
COCc1cnc(C2=NC(C)(C(C)C)C(=O)N2)c(C(=O)O)c1 (stereo not given),inactive,
CC1(C)CCC(=Cc2ccc(Cl)cc2)C1(O)Cn1cncn1 (stereo not given),inactive,
COc1cc(Cl)c(OC)cc1Cl,inactive,
COCC(=O)N(c1c(C)cccc1C)C(C)C(=O)OC (stereo not given),inactive,
COC(=O)c1c(C(F)F)nc(C(F)(F)F)c(C2=NCCS2)c1CC(C)C,,20 µM (active)
COC(=O)N(C(=O)N1CO[C@@]2(C(=O)OC)Cc3cc(Cl)ccc3C2=N1)c1ccc(OC(F)(F)F)cc1,inactive,

Compound,outcome,AC50
CC1(C)C(C=C(Cl)Cl)C1C(=O)OC(C#N)c1cccc(Oc2ccccc2)c1 (stereo not given),inactive,
COP(=S)(OC)SCn1nnc2ccccc2c1=O,inactive,
CO/N=C(/C1=NOCCO1)c1ccccc1Oc1ncnc(Oc2ccccc2Cl)c1F,inactive,
CCOP(=O)(OCC)Oc1nc(Cl)c(Cl)cc1Cl,inactive,
O=C(Nc1ccccc1-c1ccc(Cl)cc1)c1cccnc1Cl,inactive,
CCCN(CC)CC1COC2(CCC(C(C)(C)C)CC2)O1 (stereo not given),,3.97 µM (active)
COC(=O)NC(=S)Nc1ccccc1NC(=S)NC(=O)OC,inactive,
O=C(O)c1c(Cl)ccc2cc(Cl)cnc12,inactive,
CC(C)(C)C(=O)C(Oc1ccc(Cl)cc1)n1cncn1 (stereo not given),inactive,
CSC(=O)c1c(C(F)F)nc(C(F)(F)F)c(C(=O)SC)c1CC(C)C,,7.07 µM (active)
COC(=O)NS(=O)(=O)c1ccc(N)cc1,inactive,
CCN(CC)C(=O)C(C)Oc1cccc2ccccc12 (stereo not given),inactive,
CC(C)N1C(=O)N(c2ccccc2)CSC1=NC(C)(C)C,inactive,
COc1ccc(-c2ccccc2)cc1NNC(=O)OC(C)C,,33.5 µM (active)
OC(c1ccc(Cl)cc1)(c1ccc(Cl)cc1)C(Cl)(Cl)Cl,,20 µM (active)
CCOc1nc(F)cc2nc(S(=O)(=O)Nc3c(Cl)cccc3Cl)nn12,,5.51 µM (active)
CCCC(=NOCC)C1=C(O)CC(CC(C)SCC)CC1=O (stereo not given),inactive,
CC(C)C1(C)N=C(c2ncccc2C(=O)O)NC1=O (stereo not given),inactive,
CN=C=S,inactive,
CCOC(=O)C(C)OC(=O)c1cc(Oc2ccc(C(F)(F)F)cc2Cl)ccc1[N+](=O)[O-] (stereo not given),,3.51 µM (active)
